# BoNT-F LC inh: BoNT/F light chain protease inhibitors, primary screen, biochemical, flow cytometry, MLPCN library | AID 588497, 2011 | inhibition, % at 10 µM | 0.22% of 360,000 active | Multiplex microsphere protease cleavage assay; in the data active = inhibition above about 35%, passing the limit was not always enough; inconclusive = no clear call, values can overlap the other calls; note: plate controls were buffer without enzyme for full effect and enzyme alone for no effect
# BH1578 lux ind: inducers of Vibrio cholerae quorum light production without autoinducers, primary screen, BH1578 luxS cqsA deficient, single point; AID 588436, 2011; 0.16% of 350,000 active; V. cholerae BH1578 lux reporter, luminescence, 6 h; activation, % at 18.7 µM; in the data active = activation mostly above about 9.7%, no sharp cut-off; inconclusive = no clear call, values can overlap the other calls; inactive = mostly below about 3.7%
# Anthrax LF inh2: Bacillus anthracis LF protease inhibitors, primary screen, biochemical, multiplex microsphere, MLPCN library | Lethal factor (Bacillus anthracis), P15917 | multiplex microsphere protease cleavage assay | inhibition, % at 10 µM | 0.12% of 360,000 active | AID 588501, 2011; note: plate controls were buffer without enzyme for full effect and enzyme alone for no effect
# MazF activator: activators of E. coli MazEF toxin-antitoxin RNase, primary screen, biochemical, fluorescence, uHTS | 0.32% of 350,000 active | AID 504720, 2011 | FAM/BHQ RNA-DNA oligo cleavage fluorescence, 5 h | activation, % at 20 µM | Endoribonuclease toxin MazF (Escherichia coli (strain K12)), P0AE70; in the data active = activation above about 50%
# Target sequence (P0AE70 whole entry, looked up): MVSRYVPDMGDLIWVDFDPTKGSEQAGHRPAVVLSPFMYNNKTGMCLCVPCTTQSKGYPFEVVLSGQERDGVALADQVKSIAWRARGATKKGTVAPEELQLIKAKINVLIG
# BoNT A protease: BoNT/A light chain protease inhibitors, primary screen, biochemical, flow cytometry, MLPCN library. inhibition, % at 10 µM. multiplex microsphere protease substrate cleavage. 0.17% of 360,000 active. AID 588499, 2011. Botulinum neurotoxin type A light chain protease (Clostridium botulinum A str. ATCC 3502); note: plate controls were buffer without enzyme for full effect and enzyme alone for no effect
# Autofluor counter: compound fluorescence in toxin protease inhibitor counterscreen. fluorescence intensity (concentration not given with the values). compound autofluorescence counterscreen, microsphere flow cytometry; hits give high values. 3.1% of 360,000 active; in the data active = fluorescence intensity above about 16000; inconclusive = no clear call, values can overlap the other calls
# * hit, by the source's call; i = inactive; ? = inconclusive; nt = no result given. The list is not random: actives were taken first. Their share in the collection is about 3.9%. Cut-off read from the data, not from the text of the source, unless noted: active = inhibition above about 30%; inconclusive = no clear call, values can overlap the other calls; inactive = below that.
SMILES,BoNT-F LC inh,BH1578 lux ind,Anthrax LF inh2,MazF activator,BoNT A protease,Autofluor counter
COc1ccccc1CCC(=O)Nc1ccc2c(c1)CN(Cc1ccc(C)o1)CC2,-0.9,-0.3,-2.3,-10.4,0.9,6834
O=C1N=NC(=O)N1c1ccccc1,-2.3,-0.3,-1.5,8.3,0.0,5891
CCOC(=O)/C(=N\Nc1cccc(C(F)(F)F)c1)N(CCOC)CCOC,-7.8,-1.8,-0.5,-7.2,?,22213*
FC(F)(F)c1ccccc1Cc1c(-c2ccccc2)nc2ccc(Br)cn12,3.7,nt,3.7,nt,3.0,5022
O=C1C2CC=CCC2C(=O)N1c1n[nH]c(CCc2ccccc2)n1 (centres undefined),7.1,i,-4.8,-3.0,?,18666*
CCCNC(=O)c1cc(S(=O)(=O)N2CCc3ccccc32)ccc1F,-3.6,-1.0,-0.5,0.2,-2.7,16850*
CCC(CC)C(=O)Nc1cccc(S(=O)(=O)c2cccc(NC(=O)C(CC)CC)c2)c1,-0.9,-12.5,-0.7,4.9,-0.7,16846*
COc1ccc(OC)c(S(=O)(=O)N2CCN(c3ccccc3)CC2)c1,?,i,-9.6,4.0,2.7,3081
O=C(Nc1cccc(C(=O)O)c1)Nc1cccc2ccccc12,5.4,-0.6,2.5,0.8,-2.1,3365
O=C(c1ccco1)N1CCN(c2ccc(S(=O)(=O)N3CCCC3)cc2)CC1,0.1,i,0.8,-5.2,-0.1,22603*
COc1ccc(OC(=O)CCCN2C(=O)c3ccccc3C2=O)cc1,-3.0,-0.2,-4.1,-2.8,-2.6,24000*
O=C(CCNC(=O)N1CC(=O)Nc2ccccc21)NCc1cccc(C(F)(F)F)c1,3.8,i,-4.8,10.6,-0.4,3410
O=C(Nc1cccc(S(=O)(=O)N2CCCCC2)c1)C1COc2ccccc2O1 (centres undefined),1.3,-2.7,12.0,0.8,3.6,8530
COc1cc(/C=C2/C(=N)N3C(=NC2=O)SN=C3S(=O)(=O)C(C)C)ccc1OC(=O)c1ccco1,nt,-4.6,nt,45.4,nt,nt
COc1ccc(NC(=O)CC2C(=O)N(CCc3ccccc3)C(=S)N2Cc2cccnc2)cc1 (centres undefined),-5.8,i,-0.1,1.4,-3.3,20810*
CCOc1ccc(Nc2nc3c(c(=O)[nH]2)CCC3)cc1,4.5,13.4,0.0,-1.8,0.4,16524*
CCNC(=O)N(C)c1c(CC)nc2ccc(C(=O)N3CCN(S(=O)(=O)CC)CC3)cn12,-2.5,-9.5,-2.0,nt,-1.0,3975
O=S1(=O)CC(N2CCC(c3ccccc3)CC2)CN1Cc1ccc(F)cc1 (centres undefined),6.9,nt,-2.5,nt,0.6,4308
CC(Sc1nc(-c2ccccc2)cc(=O)[nH]1)C(=O)O (centres undefined),-7.7,-2.2,-4.4,-1.0,-5.2,24389*
CCN(Cc1ccccc1)S(=O)(=O)c1csc(C(N)=O)c1,-7.4,-0.3,2.0,0.8,-0.3,4105
CCOC(=O)C1=C(C)NC(=O)NC1c1ccc(Cl)cc1Cl (centres undefined),2.5,-0.2,-7.8,6.9,3.0,20836*
O=C(CSc1nnc(-c2ccccc2)n1CC1CCCO1)N1CCCC1 (centres undefined),-1.2,-0.4,3.5,8.9,-0.1,3369
COc1ccc(NC(=O)CN2CCN(CC(=O)Nc3ccccc3Cl)CC2)c(OC)c1,1.0,i,-1.1,-2.1,3.5,22552*
O=C(NCc1ccccc1)c1cc(C2COCCN2C(=O)C/C=C/c2ccccc2)on1 (centres undefined),-2.1,i,-6.1,nt,-0.7,3920
CC(C)(Oc1ccc(Cl)cc1)C(=O)OCC(=O)Nc1ncc(Cl)cc1Cl,-0.6,-12.5,-4.9,-1.9,0.4,22776*
SMILES,BoNT-F LC inh,BH1578 lux ind,Anthrax LF inh2,MazF activator,BoNT A protease,Autofluor counter
O=S(=O)(NCc1ccccn1)c1ccc(Cl)s1,-0.8,0.2,0.3,7.2,-1.5,3522
NCC12CC3CC(C1)CC(CN)(C3)C2,-6.8,i,-3.2,-3.4,-0.2,23074*
O=C(NCc1ccc(F)cc1)C1CCCN1S(=O)(=O)c1ccccc1C(F)(F)F (centres undefined),7.4,0.1,?,-1.7,0.4,5051
COC(=O)c1ccc(Cl)c(NC(=O)CN(c2ccccc2)S(=O)(=O)c2ccc(OC)cc2)c1,-12.3,-0.6,-2.2,-3.3,-0.3,2220
NS(=O)(=O)c1ccc(NC2=CC(=O)C(=O)c3ccccc32)cc1,-24.2,-1.2,-9.6,-0.5,-1.6,3495
O=C(NCc1cccc(CNC(=O)C(=O)NCC2CCCO2)c1)C(=O)NCC1CCCO1 (centres undefined),-5.1,227.4*,-4.1,11.4,-0.8,4943
Cc1cc2n(n1)C(c1ccc3c(c1)OCO3)Nc1ccccc1-2 (centres undefined),5.1,i,-2.4,-8.2,2.3,21039*
COc1cccc(CN(CC2CCCO2)S(=O)(=O)c2ccc(S(=O)(=O)N(C)C)cc2)c1 (centres undefined),1.2,i,-2.3,-3.5,2.5,22709*
Cc1ccc(Nc2nc(Cl)c(C=O)s2)cc1Cl,-7.7,-0.4,-7.5,52.7*,0.5,7281
O=S1(=O)NC(=NCc2ccccc2)c2ccccc21,6.5,i,-5.8,7.6,?,19517*
CCCCCNC(=O)c1cc(S(=O)(=O)N2CCCCC2)ccc1F,4.9,-0.9,-3.1,1.0,?,23121*
CC1(C)CC(=O)C=C(c2ccc(Oc3ccccc3)cc2)C1=O,-1.1,i,4.0,-9.8,1.9,3621
CCOc1ccc(Nc2oc(-c3ccco3)nc2C#N)cc1,0.2,-0.2,0.3,-1.0,0.4,2914
CC1C(=NO)C(C)C(c2ccccc2)NC1c1ccccc1 (centres undefined),-2.4,-0.6,-1.0,-2.5,?,22855*
Cc1cccc(CSc2nnc(NC(=O)c3ccco3)s2)c1,-7.0,i,-3.3,6.3,-3.5,24019*
O=S(=O)(Nc1ccccc1F)c1ccc2nsnc2c1,-5.4,-1.1,-0.1,2.4,-0.1,10528
Cc1cc(NC(=O)CSc2nc(-c3ccc(Cl)cc3)cs2)no1,-4.5,i,-2.5,77.4*,?,20504*

# Assay outcomes deposited in PubChem BioAssay by several laboratories.
